Tau fluor cs – counter-screen for tau fibril formation inhibitors. Potency, µM (series often up to 57.7 µM), for the others: at the top dose activity change, negative = decrease. tau K18 P301L Alexa594 fluorescence, heparin fibrillization. 0.93% of 280,000 active; also: potency is read from the fitted curve at half-maximal effect; nearly all actives have a fitted effect of over 55% in size
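Human K18 P301L tau (15 uM unlabeled plus 0.24 uM Alexa 594-labeled, final) in 100 mM sodium acetate pH 7 was mixed with compound and 20 uM heparin and incubated 6 hr at 37 C.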
Coupling enz – counter-screen for Giardia aldolase inhibitors: coupling enzyme system; coupling enzyme system counterscreen, AmpLite Red fluorescence; activity change, negative = inhibition, % at 58.2 µM, hits read low; 0.67% of 290,000 active; AID 2472; in the data active = activity change below about -30%
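Coupling enzymes only (glyceraldehyde-3-phosphate) + compound, at 57.5 uM final, 10 min RT; add substrate/coupling/AmpLite Red mix, 20 min RT; fluorescence ex 525/em 598 nm. Actives flag coupling-system interference.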
Tau ThT inhib – blocks human tau fibril formation measured by thioflavin T; Potency, µM (doses to about 57.4 µM), for the others: at the highest dose activity, negative = inhibition, usual class: inhibitors; 2.1% of 270,000 active; P10636; recombinant tau K18 P301L (four-repeat tau fragment), heparin-induced fibrillization, ThT fluorescence; also: potency is read from the fitted curve at half-maximal effect; nearly all actives have a fitted effect of over 55% in size
Target sequence (P10636 561-689 P618L limits assumed): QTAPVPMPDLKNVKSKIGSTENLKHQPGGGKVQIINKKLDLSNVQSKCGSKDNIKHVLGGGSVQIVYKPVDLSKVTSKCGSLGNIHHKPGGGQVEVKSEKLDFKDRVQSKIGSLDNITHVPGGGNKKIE
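Aggregation was driven by heparin (20 uM final) acting on recombinant tau […] bearing P301L in 100 mM sodium acetate pH 7; fibrils were detected with Thioflavin T.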
Tau fibril FP – blocks human tau fibril formation measured by polarization; 0.39% of 280,000 active; K18 P301L tau heparin fibrillization, Alexa594 FP, 6 h; Potency, µM (series often up to 57.7 µM), without a hit: at the highest dose activity, negative = inhibition, usual class: inhibitors; also: potency is read from the fitted curve at half-maximal effect; nearly all actives have a fitted effect of over 55% in size
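FP of Alexa 594-tau after heparin (20 uM) induction. Substrate: human K18 P301L, 15 uM unlabeled, 0.24 uM labeled. Buffer 100 mM sodium acetate pH 7. 6 hr, 37 C.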
* = called active by the depositor; [ ] = another dose, or the depositor's remark. Rows were chosen to be rich in hits. Some 2.7% of all compounds tested hit in one or more screens of this group. Unless noted, calls follow the shape of the dose curve; as a rule, active = well fitted curve in the direction sought with a large enough effect; inconclusive = small, poorly fitted or top-dose-only effect, or another doubt; inactive = no such curve, though single readings can be large; an effect the other way counts as inactive or inconclusive. % is scaled to controls: 0 for no effect and ±100 for the full control effect.

Screening O=C(/C(=N\Nc1ccc(Br)cc1)Sc1nnnn1-c1ccccc1)c1ccccc1 returned Tau fluor cs inconclusive, Coupling enz 11, Tau ThT inhib -19% and Tau fibril FP 2%.
For CC(C)/C=N/Nc1nc2c(c(=O)n(C)c(=O)n2C)n1C the results were Tau fluor cs inconclusive, Coupling enz 5, Tau ThT inhib 28µM* and Tau fibril FP inconclusive.
Screening CCN(CC)CC1CCN(c2ncc3ncnc(Nc4ccc(F)c(Cl)c4)c3n2)CC1 returned Tau fluor cs inconclusive, Coupling enz 1, Tau ThT inhib inconclusive and Tau fibril FP inconclusive.
`O=C(NC1CC(=O)N(c2ccc(F)cc2)C1)c1cc2ccccc2o1` (configuration not stated) gave Tau fluor cs -3%, Tau ThT inhib -8% and Tau fibril FP -14%.
For Cc1cc(C)c(C)c(S(=O)(=O)N2CCN(CC(=O)c3c(N)n(Cc4ccccc4)c(=O)n(C)c3=O)CC2)c1C the results were Tau fluor cs 11%, Coupling enz -3, Tau ThT inhib 8% and Tau fibril FP 3%.
For COc1ccc(/C=N/Nc2nnc(C)n2N)cc1OC(C)=O the results were Coupling enz -7.
`Cc1cc(C)c(C(=O)CSc2nnc(N)s2)cc1C` gave Tau fluor cs -12%, Coupling enz 0, Tau ThT inhib -8% and Tau fibril FP 3%.
For O=C(Nc1ccccc1)Nc1nnc(CSCc2ccccc2Cl)s1 the results were Tau fluor cs inconclusive, Coupling enz 2, Tau ThT inhib 21% and Tau fibril FP 10µM*.
Screening Cc1cc(Br)ccc1NC(=O)c1cn(C2CCCC2)c(=O)c2c1c1ccccc1n2C returned Tau fluor cs -5%, Tau ThT inhib -3% and Tau fibril FP 3%.
Cc1ccc(/C=C/C(=O)NCc2ccc(S(N)(=O)=O)cc2)o1 was read as Tau fluor cs -16%, Coupling enz -6, Tau ThT inhib 25µM* and Tau fibril FP inconclusive.
`CN1CCN(C2=C(Cl)C(=O)N(c3ccc(Cl)cc3)C2=O)CC1` gave Tau fluor cs inconclusive, Coupling enz 2, Tau ThT inhib 25µM* and Tau fibril FP inconclusive.
`COc1cc(/C=N\Nc2ccc([N+](=O)[O-])cc2)ccc1OCC(=O)Nc1ccc(C)c(C)c1` gave Tau fluor cs 7.1µM*[quencher], Coupling enz 0, Tau ThT inhib 1.6µM* and Tau fibril FP 2%.
Cc1onc(-c2ccccc2)c1C(=O)Nc1nnc(CC(C)C)s1 was read as Coupling enz 1.
`Oc1ccc(-c2cn3c(n2)SCC3)cc1` gave Tau fluor cs -12%, Coupling enz 4, Tau ThT inhib inconclusive and Tau fibril FP -2%.
For CCc1cc(C(=O)Nc2sc(C)c(CC)c2C#N)no1 the results were Tau fluor cs inconclusive, Tau ThT inhib 28µM* and Tau fibril FP inconclusive.
For Cn1cc(Cl)c(C(=O)Nc2nc3ccccc3s2)n1 the results were Tau fluor cs -3%, Coupling enz 0, Tau ThT inhib -1% and Tau fibril FP 10%.
For COc1cccc([C@H]2Nc3ccc(S(=O)(=O)Nc4cc(C)ccc4C)cc3[C@H]3C=CC[C@H]32)c1 the results were Tau fluor cs inconclusive, Tau ThT inhib inconclusive and Tau fibril FP 4%.
O=C(N/C(=C/c1ccc(Cl)cc1)c1nc2ccccc2[nH]1)c1ccco1 was read as Tau fluor cs -7%, Coupling enz 0, Tau ThT inhib -18% and Tau fibril FP 2%.
Screening Cc1cc(=O)n(Cc2ccccc2)c2c1c(C)nn2C returned Tau fluor cs -6%, Tau ThT inhib inconclusive and Tau fibril FP -2%.
For COc1cccc(C(=O)Nc2ccc(Cl)c(-c3nc4ccccc4[nH]3)c2)c1 the results were Tau fluor cs inconclusive, Tau ThT inhib inconclusive and Tau fibril FP 25µM*.
For COc1cc(O)cc2cc3c(c(O)c12)C(=O)CC(C)(O)O3 (configuration not stated) the results were Tau fluor cs inconclusive, Coupling enz -43*, Tau ThT inhib 25µM* and Tau fibril FP -14%.
Screening COc1ccc(NC(=O)c2ccc(Cn3cc(Cl)cn3)cc2)cc1 returned Tau fluor cs 20%[2.34 µM], Coupling enz -4, Tau ThT inhib 2% and Tau fibril FP 6%.
`O=C(Nc1cccc(Cl)c1)c1cccc(Oc2ccc([N+](=O)[O-])cc2Cl)c1` gave Tau fluor cs inconclusive, Coupling enz -7, Tau ThT inhib -9% and Tau fibril FP 1%.
`Cc1ccc(N2C(=O)C(Cl)=C(N3CCN(C)CC3)C2=O)c(C)c1` gave Tau fluor cs inconclusive, Coupling enz 4, Tau ThT inhib 14µM* and Tau fibril FP 25µM*.
`Cc1ccccc1-c1nnc(CN2CCN(c3cc(Cl)ccc3C)CC2)o1` gave Tau fluor cs -10%, Tau ThT inhib inconclusive and Tau fibril FP 7%.
`O=C(COc1cccc(NC(=O)c2cccc([N+](=O)[O-])c2)c1)c1ccc(F)cc1` gave Tau fluor cs inconclusive, Coupling enz -5, Tau ThT inhib inconclusive and Tau fibril FP -4%.
For COc1cc(-c2nc(SCC(=O)Nc3ccc4c(c3)OCO4)c(-c3ccccc3)[nH]2)cc(OC)c1OC the results were Tau fluor cs 5.6µM*[quencher], Tau ThT inhib inconclusive and Tau fibril FP 2%.
CCN1C/C(=C/c2ccc(OC)c(O)c2)C(=O)/C(=C/c2ccc(OC)c(O)c2)C1 was read as Tau fluor cs -28%, Coupling enz -6, Tau ThT inhib 14µM* and Tau fibril FP inconclusive.
For CN1CCc2c(sc(/N=C/c3c[nH]c4ccccc34)c2C(N)=O)C1 the results were Tau fluor cs inconclusive, Coupling enz -18, Tau ThT inhib 10µM* and Tau fibril FP inconclusive.
`O=C(Nc1ccc(F)cc1F)c1ccc2c(c1)CCN2S(=O)(=O)c1ccc(Cl)cc1` gave Tau fluor cs -28%, Tau ThT inhib 3% and Tau fibril FP inconclusive.
For CC(=O)Nc1ccc(Nc2nc(-c3sc(NC(C)=O)nc3C)cs2)cc1 the results were Coupling enz -5.
`N#CC1=C(S)N(c2ccc(F)cc2)C2(CCCCC2)NC1=O` gave Tau fluor cs -18%, Coupling enz 9, Tau ThT inhib 32µM* and Tau fibril FP 28µM*.
CCOC(=O)c1cnc2ccc(OCC)cc2c1NCCc1ccc(OC)c(OC)c1 was read as Tau fluor cs -16%, Tau ThT inhib inconclusive and Tau fibril FP 9%.
For CC1=C(C(=O)c2ccccc2)C(c2ccc(N3CCOCC3)cc2)NC(=O)N1 (configuration not stated) the results were Tau fluor cs -6%, Coupling enz 1, Tau ThT inhib 25µM* and Tau fibril FP 1%.
Cn1c(=O)c2c(SCC(=O)Nc3ccccc3C(F)(F)F)nc(C3CCCC3)nc2n(C)c1=O was read as Tau fluor cs 10%, Tau ThT inhib 6% and Tau fibril FP 4%.
`CC/C(C)=N/Nc1cccc([N+](=O)[O-])c1` gave Tau fluor cs -21%, Coupling enz 5, Tau ThT inhib inconclusive and Tau fibril FP 16%.

Screening results from PubChem.
